Reference: PubChem BioAssay AID1159580 (chemical genetic matrix, 2015)
In all, about 5,500 compounds went through this assay and about 2,000 (36%) were called active. Another 18% or so got no clear call; they are omitted. No stated cut-off is given here; in the data, active means normalized growth mostly below about 0.91 (no sharp cut-off); inconclusive means no clear call, values can overlap the other calls; inactive means mostly above about 0.92. This is one part of the list.

Assay: chemical genetic growth profiling, strain panel (AID 1159580);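 further: tested at 20 µM; growth read once vehicle control cultures reached saturation at 30 °C; 1 = growth at the plate median or of vehicle wells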
Details: growth OD

Measured: normalized growth

COC(=O)C(C)c1ccc(C(=O)c2cccs2)cc1 (configuration not stated)
active: S. cerevisiae deletion strains, locus YNL307C, strain MCK1, stronger effect = lower value 0.819 | S. cerevisiae deletion strains, locus YOR184W, strain ser1, stronger effect = lower value 0.747
inactive: S. cerevisiae deletion strains, locus YJR075W, strain HOC1, stronger effect = lower value 1.07 | S. cerevisiae deletion strains, locus YKL009W, strain mrt4, stronger effect = lower value 0.905 | S. cerevisiae deletion strains, locus YKL068W, stronger effect = lower value 0.967 | S. cerevisiae deletion strains, locus YKL085W, strain MDH1 (second series), stronger effect = lower value 0.941 | S. cerevisiae deletion strains, locus YKL085W, strain MDH1, stronger effect = lower value 0.941 | S. cerevisiae deletion strains, locus YKL160W, strain elf1, stronger effect = lower value 1 | S. cerevisiae deletion strains, locus YKL190W, strain CNB1, stronger effect = lower value 0.997 | S. cerevisiae deletion strains, locus YKR001C, strain vps1, stronger effect = lower value 0.936 | S. cerevisiae deletion strains, locus YKR026C, strain gcn3, stronger effect = lower value 1 | S. cerevisiae deletion strains, locus YKR091W, strain srl3, stronger effect = lower value 1.01 | S. cerevisiae deletion strains, locus YLL001W, strain dnm1, stronger effect = lower value 1.01 | S. cerevisiae deletion strains, locus YLL026W, stronger effect = lower value 1.01 | S. cerevisiae deletion strains, locus YLL041C, strain sdh2, stronger effect = lower value 1.01 | S. cerevisiae deletion strains, locus YLR027C, strain aat2, stronger effect = lower value 1.01 | S. cerevisiae deletion strains, locus YLR039C, strain RIC1, stronger effect = lower value 0.862 | S. cerevisiae deletion strains, locus YLR058C, strain SHM2, stronger effect = lower value 0.989 | S. cerevisiae deletion strains, locus YLR102C, strain apc9, stronger effect = lower value 0.966 | S. cerevisiae deletion strains, locus YLR113W, strain HOG1, stronger effect = lower value 0.943 | S. cerevisiae deletion strains, locus YLR221C, strain rsa3, stronger effect = lower value 0.978 | S. cerevisiae deletion strains, locus YLR258W, strain gsy2, stronger effect = lower value 1.02 | S. cerevisiae deletion strains, locus YLR262C, strain YPT6 (second series), stronger effect = lower value 0.998 | S. cerevisiae deletion strains, locus YLR262C, strain YPT6, stronger effect = lower value 0.842 | S. cerevisiae deletion strains, locus YLR268W, strain sec22, stronger effect = lower value 0.956 | S. cerevisiae deletion strains, locus YLR320W, strain mms22, stronger effect = lower value 1.01 | S. cerevisiae deletion strains, locus YLR330W, strain CHS5, stronger effect = lower value 0.979 | S. cerevisiae deletion strains, locus YLR342W, strain FKS1 (second series), stronger effect = lower value 0.881 | S. cerevisiae deletion strains, locus YLR342W, strain FKS1, stronger effect = lower value 1.02 | S. cerevisiae deletion strains, locus YLR357W, strain rsc2, stronger effect = lower value 1.02 | S. cerevisiae deletion strains, locus YLR370C, strain arc18, stronger effect = lower value 1.01 | S. cerevisiae deletion strains, locus YLR371W, strain rom2, stronger effect = lower value 0.958 | S. cerevisiae deletion strains, locus YLR384C, strain iki3, stronger effect = lower value 1.01 | S. cerevisiae deletion strains, locus YLR418C, strain cdc73, stronger effect = lower value 1.06 | S. cerevisiae deletion strains, locus YML016C, strain PPZ1, stronger effect = lower value 0.993 | S. cerevisiae deletion strains, locus YML032C, strain rad52, stronger effect = lower value 0.934 | S. cerevisiae deletion strains, locus YML120C, strain ndi1, stronger effect = lower value 1.01 | S. cerevisiae deletion strains, locus YML124C, strain tub3, stronger effect = lower value 0.958 | S. cerevisiae deletion strains, locus YMR058W, strain fet3, stronger effect = lower value 1.01 | S. cerevisiae deletion strains, locus YMR078C, strain ctf18, stronger effect = lower value 0.934 | S. cerevisiae deletion strains, locus YMR125W, strain sto1, stronger effect = lower value 1.02 | S. cerevisiae deletion strains, locus YMR129W, stronger effect = lower value 1.01 | S. cerevisiae deletion strains, locus YMR205C, strain PFK2, stronger effect = lower value 1.01 | S. cerevisiae deletion strains, locus YMR223W, strain ubp8, stronger effect = lower value 0.913 | S. cerevisiae deletion strains, locus YMR231W, strain pep5, stronger effect = lower value 0.996 | S. cerevisiae deletion strains, locus YMR263W, strain SAP30, stronger effect = lower value 1.01 | S. cerevisiae deletion strains, locus YMR307W, strain GAS1, stronger effect = lower value 0.973 | S. cerevisiae deletion strains, locus YNL067W, strain RPL9B, stronger effect = lower value 0.988 | S. cerevisiae deletion strains, locus YNL071W, strain lat1, stronger effect = lower value 1.01 | S. cerevisiae deletion strains, locus YNL128W, strain TEP1, stronger effect = lower value 1.03 | S. cerevisiae deletion strains, locus YNL153C, strain GIM3, stronger effect = lower value 1.02 | S. cerevisiae deletion strains, locus YNL183C, strain NPR1, stronger effect = lower value 0.912 | S. cerevisiae deletion strains, locus YNL209W, strain ssb2, stronger effect = lower value 1.01 | S. cerevisiae deletion strains, locus YNL233W, strain BNI4, stronger effect = lower value 1.01 | S. cerevisiae deletion strains, locus YNL248C, strain rpa49, stronger effect = lower value 1 | S. cerevisiae deletion strains, locus YNL250W, strain rad50, stronger effect = lower value 0.976 | S. cerevisiae deletion strains, locus YNL271C, strain bni1, stronger effect = lower value 0.939 | S. cerevisiae deletion strains, locus YNL298W, strain CLA4, stronger effect = lower value 0.932 | S. cerevisiae deletion strains, locus YNL322C, strain KRE1 (second series), stronger effect = lower value 1.01 | S. cerevisiae deletion strains, locus YNL322C, strain KRE1, stronger effect = lower value 0.991 | S. cerevisiae deletion strains, locus YNR049C, strain mso1, stronger effect = lower value 1.02 | S. cerevisiae deletion strains, locus YNR052C, strain pop2, stronger effect = lower value 0.945 | S. cerevisiae deletion strains, locus YOL006C, strain TOP1, stronger effect = lower value 0.921 | S. cerevisiae deletion strains, locus YOL012C, strain htz1 2.2 | S. cerevisiae deletion strains, locus YOL147C, strain pex11, stronger effect = lower value 0.97 | S. cerevisiae deletion strains, locus YOR001W, strain rrp6, stronger effect = lower value 0.983 | S. cerevisiae deletion strains, locus YOR061W, strain CKA2, stronger effect = lower value 0.985 | S. cerevisiae deletion strains, locus YOR069W, strain VPS5, stronger effect = lower value 0.986 | S. cerevisiae deletion strains, locus YOR070C, strain gyp1, stronger effect = lower value 1.01 | S. cerevisiae deletion strains, locus YOR080W, strain dia2, stronger effect = lower value 1.02 | S. cerevisiae deletion strains, locus YOR083W, strain WHI5, stronger effect = lower value 1 | S. cerevisiae deletion strains, locus YOR106W, strain vam3, stronger effect = lower value 0.995 | S. cerevisiae deletion strains, locus YOR136W, strain idh2, stronger effect = lower value 0.959 | S. cerevisiae deletion strains, locus YOR144C, strain elg1, stronger effect = lower value 0.96 | S. cerevisiae deletion strains, locus YOR231W, strain MKK1, stronger effect = lower value 0.954 | S. cerevisiae deletion strains, locus YOR265W, strain rbl2, stronger effect = lower value 1 | S. cerevisiae deletion strains, locus YOR270C, strain vph1, stronger effect = lower value 0.969 | S. cerevisiae deletion strains, locus YOR290C, strain snf2, stronger effect = lower value 1 | S. cerevisiae deletion strains, locus YOR316C, strain cot1, stronger effect = lower value 0.97 | S. cerevisiae deletion strains, locus YPL051W, strain arl3, stronger effect = lower value 1 | S. cerevisiae deletion strains, locus YPL055C, strain LGE1, stronger effect = lower value 1.04 | S. cerevisiae deletion strains, locus YPL078C, strain atp4, stronger effect = lower value 1.01 | S. cerevisiae deletion strains, locus YPL106C, strain sse1, stronger effect = lower value 1.01 | S. cerevisiae deletion strains, locus YPL240C, strain hsp82, stronger effect = lower value 1.02 | S. cerevisiae deletion strains, locus YPL241C, strain CIN2, stronger effect = lower value 0.995 | S. cerevisiae deletion strains, locus YPL256C, strain CLN2, stronger effect = lower value 0.962 | S. cerevisiae deletion strains, locus YPR119W, strain clb2, stronger effect = lower value 0.971 | S. cerevisiae deletion strains, locus YPR141C, strain kar3, stronger effect = lower value 0.968 | S. cerevisiae deletion strains, locus YPR163C, strain tif3, stronger effect = lower value 0.95 | S. cerevisiae deletion strains, locus YPR167C, strain met16, stronger effect = lower value 0.967 | S. cerevisiae deletion strains, strain wtn01, stronger effect = lower value 0.982 | S. cerevisiae strains, strain wild type, stronger effect = lower value 0.983
